# Data from ChEMBL document CHEMBL1961873, “Compounds: GSK PKIS; Assays: Nanosyn kinase panel” (2012).
# Where “and” joins values, the source holds several entries; their conditions need not be identical. Identical values can stand only once.
# Columns and labels:
# [1] = target: Serine/threonine-protein kinase PAK 6 (Homo sapiens) (UniProt Q9NQU5); settings: at 1 µM;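 note: values are mean percent inhibition of PAK6 kinase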
# [2] = system: Tyrosine-protein kinase ABL1 (Homo sapiens), P00519 [E255K]; settings: at 0.1 µM
# [3] = system: Tyrosine-protein kinase ABL1 (Homo sapiens), P00519 [E255K]; settings: at 1 µM
# [4] = system: Tyrosine-protein kinase ABL1 (Homo sapiens), P00519 [H396P]; settings: at 0.1 µM
# [5] = system: Tyrosine-protein kinase ABL1 (Homo sapiens), P00519 [H396P]; settings: at 1 µM
# [6] = system: Tyrosine-protein kinase ABL1 (Homo sapiens), P00519 [M351T]; settings: at 0.1 µM
# [7] = system: Tyrosine-protein kinase ABL1 (Homo sapiens), P00519 [M351T]; settings: at 1 µM
# [8] = system: Tyrosine-protein kinase ABL1 (Homo sapiens), P00519 [Q252H]; settings: at 0.1 µM
# [9] = system: Tyrosine-protein kinase ABL1 (Homo sapiens), P00519 [Q252H]; settings: at 1 µM
# [10] = system: Tyrosine-protein kinase ABL1 (Homo sapiens), P00519 [T315I]; settings: at 0.1 µM
# Serine/threonine-protein kinase PAK 6 (Homo sapiens), sequence (Q9NQU5 whole entry, looked up): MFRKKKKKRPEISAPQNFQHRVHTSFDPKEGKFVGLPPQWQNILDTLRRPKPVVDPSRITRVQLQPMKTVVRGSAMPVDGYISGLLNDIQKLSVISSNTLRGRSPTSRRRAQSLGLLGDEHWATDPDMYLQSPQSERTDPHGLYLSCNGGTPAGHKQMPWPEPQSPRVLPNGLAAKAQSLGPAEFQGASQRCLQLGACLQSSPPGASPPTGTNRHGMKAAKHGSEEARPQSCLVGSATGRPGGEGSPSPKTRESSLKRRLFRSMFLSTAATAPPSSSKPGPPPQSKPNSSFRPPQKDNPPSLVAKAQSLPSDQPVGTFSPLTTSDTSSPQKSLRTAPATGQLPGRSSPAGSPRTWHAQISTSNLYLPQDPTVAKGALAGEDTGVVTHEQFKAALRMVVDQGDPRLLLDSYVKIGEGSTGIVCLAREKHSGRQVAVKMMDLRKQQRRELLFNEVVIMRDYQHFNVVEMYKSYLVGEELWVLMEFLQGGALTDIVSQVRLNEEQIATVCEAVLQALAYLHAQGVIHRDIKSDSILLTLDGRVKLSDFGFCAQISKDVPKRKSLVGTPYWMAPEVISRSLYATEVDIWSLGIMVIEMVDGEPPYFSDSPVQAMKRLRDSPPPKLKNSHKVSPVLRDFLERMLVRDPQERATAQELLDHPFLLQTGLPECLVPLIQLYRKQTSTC
SMILES,inhibition [1],inhibition [2],inhibition [3],inhibition [4],inhibition [5],inhibition [6],inhibition [7],inhibition [8],inhibition [9],inhibition [10]
COc1ccc2ncn(-c3cc(O[C@H](C)c4ccccc4C(F)(F)F)c(C(N)=O)s3)c2c1,-8.65%,-0.4%,-1.92%,-0.02%,2.03%,0.8%,1.91%,-0.3%,2.05%,0.03%
CNC(=O)c1cncc(/C=C/c2ccccc2C)c1,12%,4.47%,16.5%,6.03%,28.8%,6.13%,22.7%,5.28%,19.3%,1.47%
CCCNc1cccc(-n2ncc3c(N/N=C/c4ccncc4)ncnc32)c1,2.09%,27.1%,77.2%,37.5%,86%,36.8%,85.8%,35.7%,83.8%,37.5%
CN1CCC(C(=O)Nc2n[nH]c3nc(-c4ccc(O)cc4)c(Br)cc23)CC1,-4.52%,2.77% and -0.12%,13.4% and 6.5%,4.9% and 3.81%,15.7% and 13.9%,1.55% and 2.92%,13.9% and 9.89%,3.16% and 3.78%,17.1% and 15.7%,2.49% and 2.76%
COc1ccc(Nc2ncc(-c3ccccc3)o2)cc1OC,-2.99%,4.59%,32.7%,10.7%,53.6%,10.2%,56.2%,7.95%,44.7%,1.08%
CS(=O)(=O)CCNCc1ccc(-c2ccc3ncnc(Nc4ccc(OCc5ccccc5)cc4)c3c2)o1,-0.08%,2.13%,3.38%,4.24%,5.36%,2.42%,4.54%,3.95%,5.12%,1.78%
Cc1nnc(-c2cccc(-c3ccc(C(=O)NCC4CC4)cc3)c2)o1,-1.37%,4.38%,4.87%,4.09%,6.67%,2.13%,5.6%,4.31%,5.92%,4.43%
Fc1ccc(Nc2nccc(-c3c(-c4ccc(C(F)(F)F)cc4)nn4ncccc34)n2)cc1F,1.02%,0.93%,3.19%,3.64%,1.04%,2.73%,2.45%,3.28%,-0.3%,3.85%
O=C(O[C@H]1CN[C@H](C#Cc2cc3ncnc(Nc4ccc5c(cnn5Cc5ccccc5)c4)c3s2)C1)N1CCOCC1,0.8%,0.73%,0.29%,-0.26%,1.3%,2.14%,-0.2%,0.53%,0.83%,-1.97%
Cn1c(-c2nonc2N)nc2cnccc21,0.39%,2.74%,1.01%,2.83%,2.87%,1.44%,2.81%,2.07%,1.71%,0.03%
Cc1c2ccc(N(C)c3ccnc(Nc4cccc(S(N)(=O)=O)c4)n3)cc2nn1C,-6.14%,19.6%,67.6%,37.9%,81.6%,39.5%,84.8%,42.9%,83.6%,11.3%
CCn1c(-c2nonc2N)nc2cncc(C(=O)NCCNC)c21,-1.02%,3.42%,4.29%,3.77%,6.65%,-0.31%,3.11%,4.53%,5.61%,3.85%
CNC(=O)c1sc(-n2cnc3cc(OC)c(OC)cc32)cc1OCc1ccccc1C(F)(F)F,-4.28%,1.88%,9.07%,3.16%,10.5%,0.2%,6.66%,4.26%,7.88%,1.96%
NS(=O)(=O)c1cccc(N/C=C2\C(=O)Nc3ccccc32)c1,1.64%,5.29%,7.64%,6.01%,8.67%,3.89%,8.75%,5.8%,8.71%,3.14%
COC(=O)Nc1nc2ccc(Oc3ccc(NC(=O)Nc4cc(C(F)(F)F)ccc4F)cc3)cc2s1,-8.13%,17.2%,66.8%,65.9%,92.3%,76.6%,93.3%,75.1%,91.4%,78.8%
COc1ccc(-c2nn3ncccc3c2-c2ccnc(Nc3ccc(F)c(F)c3)n2)cc1,-1.89%,3.61%,10.3%,4.57%,22.8%,17%,58.1%,12.2%,47.4%,5.18%

SMILES,inhibition [1],inhibition [2],inhibition [3],inhibition [4],inhibition [5],inhibition [6],inhibition [7],inhibition [8],inhibition [9],inhibition [10]
O=C1Nc2ccccc2/C1=C1\CCc2cc(O)ccc21,-3.1%,1.09%,9.2%,5.59%,15%,4.89%,15.4%,5.53%,12.8%,4.27%
CS(=O)(=O)CCNCc1ccoc1-c1ccc2ncnc(Nc3ccc(OCc4ccccc4)cc3)c2c1,-2.12%,-3.3%,0.24%,0.81%,-0.01%,0.87%,-0.25%,1.54%,1.56%,1.58%
Cc1cc(O)cc(C)c1/C=C/c1cncc(C(=O)OC(C)(C)C)c1,-0.98%,4.42%,21.6%,7.59%,35%,9.08%,46%,11.7%,52.5%,1.3%
O=C(O[C@H]1CN[C@H](C#Cc2cc3ncnc(Nc4ccc5c(ccn5Cc5cc(F)ccc5F)c4)c3s2)C1)N1CCOCC1,-0.57%,1.52%,3.53%,4.04%,8.92%,1.92%,3.98%,3.74%,3.88%,3.97%
COc1cc(Nc2ncc(-c3ccccc3)o2)cc(OC)c1,-4.99%,5.8%,23.1%,9.34%,39.7%,8.13%,41.1%,9.25%,33.6%,4.18%
Nc1ncnc2occ(-c3ccc(NC(=O)Nc4cc(C(F)(F)F)ccc4F)cc3)c12,0.09% and -8.17%,5.05% and 2.1%,33.4% and 18.4%,24.2% and 11.5%,73.1% and 58.4%,56.4% and 49.1%,84.6% and 76.3%,55.7% and 45.2%,79.1% and 74%,53.6% and 39.2%
COc1cc2c(cc1Nc1nc(Nc3cccc(F)c3C(N)=O)c3cc[nH]c3n1)N(C(=O)CN1CCN(C(C)C)CC1)CC2,-0.05%,-0.8%,-0.74%,-1.59%,0.65%,-1.33%,2.97%,-0.13%,3.8%,-0.82%
COc1cc(N2CCN(C(C)C)CC2)ccc1Nc1nc(Nc2cccc3ncccc23)c2cc[nH]c2n1,-4.19%,0.09%,0.59%,2.17%,3.86%,2.31%,3.99%,1.61%,3.51%,1.61%
CC1=C(C(=O)Nc2ccc3[nH]nc(C)c3c2)C(c2ccc(C(F)(F)F)cc2)CC(=O)N1 (stereo not given),6.01%,2.57%,3.48%,4.06%,4.03%,1.49%,4.65%,4.49%,3.3%,3.82%
NC(=O)c1ccc2c(-c3ccnc(NCCCO)n3)c(-c3ccc(F)cc3)nn2c1,-5.05%,4.7%,7.28%,6.27%,8.34%,3.9%,10.1%,5.67%,10.2%,2.91%
c1ccc(-c2n[nH]cc2-c2ccnc(-c3ccc(OCCn4ccnc4)cc3)c2)nc1,-6.97%,23.1%,71.2%,46.9%,88.1%,43.8%,87.2%,25.9%,73.4%,3%
CS(=O)(=O)CCNCc1ccc(-c2ccc3ncnc(Nc4ccc(OCc5cccc(C(F)(F)F)c5)cc4)c3c2)o1,-8.87%,0.33%,2.52%,3.55%,4.29%,-0.21%,1.37%,3.36%,4.5%,1.82%
CN1CCC(n2cnc(-c3ccc(F)cc3)c2-c2ccnc(NCCO)n2)CC1,-2.04%,2.22%,5.59%,3.64%,6.05%,0.67%,7.5%,5.69%,4.05%,3.06%
FC(F)(F)CNc1nccc(-c2cnn3ncccc23)n1,-2.36%,6.33%,1.46%,2.61%,2.38%,0.25%,0.76%,1.08%,1.59%,0.06%
Cc1ccc(-c2cc3c(NC(=O)C4CC4)ncnc3o2)cc1,1.82%,5.52%,18.3%,5.91%,24.2%,3.97%,22.8%,6.11%,23.7%,4.71%
